Laboratory results published in PubChem BioAssay (Tox21).
Results filed as inconclusive are left out. The source made the active and inactive calls. Unless noted, calls come from the whole dose curve; as a rule, active = well fitted curve in the direction sought with a large enough effect in the repeat runs; inconclusive = weak or mixed curves; inactive = no such curve, though single readings can be large; an effect the other way counts as inactive or inconclusive.

Legend:
[1] = qHTS RealTime-Glo MT Cell Viability Assay in HEK293 cells - 0 hour (AID 1224880); note: top concentration of the series differs between compounds; nearly all actives have a fitted effect of over 45% in size
Method in brief: (§1)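 Cells were seeded together with NanoLuc luciferase and a prosubstrate that viable cells reduce to a luciferase substrate. After a 5 h incubation at 37 C/5% CO2, compounds were added and luminescence was measured repeatedly during 40 h of treatment.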

[2] = A CellTox Green Cytotoxicity Assay to monitor cytotoxicity in HEK293 cells - 32 hour (AID 1224881); note: nearly all actives have a fitted effect of over 40% in size
Method in brief: (§2)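 Nonlytic real-time cytotoxicity: HEK293 + CellTox Green reagent plated, 5 h preincubation, pintool compound addition (23 nL in DMSO), 37 C for 40 h, fluorescence measured at successive time points.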

[3] = A CellTox Green Cytotoxicity Assay to monitor cytotoxicity in HepG2 cells - 0 hour (AID 1224882); note: nearly all actives have a fitted effect of over 35% in size
Method in brief: (§3)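 Read-out is fluorescence of a cyanine dye excluded from live cells that stains DNA of dead HepG2 cells, with signal proportional to cytotoxicity. Plates were read at 0, 8, 16, 24, 32 and 40 h after compound addition.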

[4] = A CellTox Green Cytotoxicity Assay to monitor cytotoxicity in HepG2 cells - 32 hour (AID 1224883); note: nearly all actives have a fitted effect of over 50% in size
Method in brief: as §3

[5] = A CellTox Green Cytotoxicity Assay to monitor cytotoxicity in HEK293 cells - 8 hour (AID 1224884); note: nearly all actives have a fitted effect of over 35% in size
Method in brief: as §2

[6] = qHTS RealTime-Glo MT Cell Viability Assay in HepG2 cells - 16 hour (AID 1224885); note: nearly all actives have a fitted effect of over 50% in size
Method in brief: (§4)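 HepG2 suspension premixed with RealTime-Glo reagents is plated at 600 cells per well and left 5 h at 37 C/5% CO2. Compounds in DMSO then go in, and bioluminescence reflecting viable cell number is recorded over 40 h.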

[7] = qHTS RealTime-Glo MT Cell Viability Assay in HEK293 cells - 24 hour (AID 1224886); note: top concentration of the series differs between compounds; nearly all actives have a fitted effect of over 50% in size
Method in brief: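 Reads taken at 0, 8, 16, 24, 32 and 40 h from the same wells. HEK293 cells (600/well) carried RealTime-Glo reagents from seeding, with compound added after a 5 h settle at 37 C.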

[8] = qHTS RealTime-Glo MT Cell Viability Assay in HEK293 cells - 8 hour (AID 1224887); note: top concentration of the series differs between compounds; nearly all actives have a fitted effect of over 50% in size
Method in brief: as §1

[9] = A CellTox Green Cytotoxicity Assay to monitor cytotoxicity in HEK293 cells - 16 hour (AID 1224888); note: nearly all actives have a fitted effect of over 35% in size
Method in brief: as §2

[10] = qHTS RealTime-Glo MT Cell Viability Assay in HepG2 cells - 0 hour (AID 1224889); note: nearly all actives have a fitted effect of over 50% in size
Method in brief: as §4

[11] = qHTS assay to identify small molecule antagonists of the estrogen receptor alpha (ER-alpha) signaling pathway using the BG1 cell line in the presence of 0.1 nM 17-beta-estradiol - cell viability counter screen (AID 1259241); note: nearly all actives have a fitted effect of over 40% in size
Method in brief: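 CellTiter-Fluor read (30 min, 37C) on ER-alpha/ERE-luc VM7Luc4E2 cells; 22 hr compound treatment; agonist 0.1 nM E2 final; same-well multiplex.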

[12] = qHTS assay to identify small molecule antagonists of the androgen receptor (AR) signaling pathway using the MDA cell line in the presence of 0.5 nM R1881 - cell viability counter screen (AID 1259242); note: nearly all actives have a fitted effect of over 45% in size
Method in brief: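 Counter screen for cytotoxicity run in the same wells as the AR antagonist reporter screen: MDA-kb2 cells were treated 16 hr with test compounds and 0.5 nM R1881, then live-cell protease activity was measured by fluorescence.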

[13] = biological target: Androgen receptor (Homo sapiens) (UniProt P10275); experiment: qHTS assay to identify small molecule antagonists of the androgen receptor (AR) signaling pathway using the MDA cell line in the presence of 0.5 nM R1881 (AID 1259243); note: nearly all actives have a fitted effect of over 50% in size
Androgen receptor (Homo sapiens), sequence (P10275 whole entry, looked up): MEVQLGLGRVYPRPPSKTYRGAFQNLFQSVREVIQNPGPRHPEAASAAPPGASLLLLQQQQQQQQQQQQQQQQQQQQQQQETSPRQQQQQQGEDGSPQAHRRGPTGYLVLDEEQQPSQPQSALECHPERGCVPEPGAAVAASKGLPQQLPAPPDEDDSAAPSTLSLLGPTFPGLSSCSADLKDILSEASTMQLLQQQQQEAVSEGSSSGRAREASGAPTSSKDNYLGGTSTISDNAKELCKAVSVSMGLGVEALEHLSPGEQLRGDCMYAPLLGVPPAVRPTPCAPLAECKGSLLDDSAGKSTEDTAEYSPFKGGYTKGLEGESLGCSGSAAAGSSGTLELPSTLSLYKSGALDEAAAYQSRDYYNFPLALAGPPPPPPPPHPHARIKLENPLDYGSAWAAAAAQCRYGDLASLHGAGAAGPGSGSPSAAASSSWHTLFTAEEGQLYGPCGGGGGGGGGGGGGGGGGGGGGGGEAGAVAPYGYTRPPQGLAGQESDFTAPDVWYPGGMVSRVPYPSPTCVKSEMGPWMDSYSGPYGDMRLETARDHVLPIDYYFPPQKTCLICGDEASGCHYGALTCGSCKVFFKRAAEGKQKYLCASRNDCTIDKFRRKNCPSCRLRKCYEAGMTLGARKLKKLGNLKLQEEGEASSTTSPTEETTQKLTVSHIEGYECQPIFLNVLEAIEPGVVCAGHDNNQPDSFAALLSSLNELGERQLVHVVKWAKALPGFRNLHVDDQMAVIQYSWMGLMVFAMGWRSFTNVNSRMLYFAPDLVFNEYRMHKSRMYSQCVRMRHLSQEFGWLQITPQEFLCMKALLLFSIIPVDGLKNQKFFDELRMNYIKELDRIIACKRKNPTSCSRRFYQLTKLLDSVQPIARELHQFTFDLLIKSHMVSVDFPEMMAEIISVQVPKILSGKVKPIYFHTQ
Method in brief: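 Luciferase luminescence is the read-out: compounds are tested for suppressing 0.5 nM R1881-driven MMTV reporter activity in MDA-kb2 cells after 16 hr at 37C.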

[14] = qHTS assay to identify small molecule HDAC inhibitors (AID 1259364); note: top concentration of the series differs between compounds; nearly all actives have a fitted effect of over 45% in size
Method in brief: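 Luminescence from a cell-permeant luminogenic class I/II HDAC substrate reports endogenous deacetylase activity in intact HCT-116 cells treated with compounds for 2 h.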

[15] = qHTS assay to identify small molecule HDAC inhibitors - cell viability counter screen (AID 1259365)
Method in brief: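 To flag cytotoxic hits, 1,500 wild-type HCT-116 cells per well, plated the day before, receive test compounds for 2hr at 37 C before CellTiter-Glo reagent and a luminescence read.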

[16] = qHTS assay to identify small molecule agonists of the sonic hedgehog signaling (Shh) pathway - cell viability counter screen (AID 1259366); note: nearly all actives have a fitted effect of over 50% in size
Method in brief: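 Fluorescence from CellTiter-Fluor reports live cells in this counter screen. NIH/3T3-derived Gli1-Luc reporter cells receive test compounds for 24hr at 37C; reagent goes in at 23hr.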

[17] = qHTS assay to identify small molecule antagonists of the sonic hedgehog signaling (Shh) pathway - cell viability counter screen (AID 1259367); note: nearly all actives have a fitted effect of over 55% in size
Method in brief: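 NIH/3T3-derived Gli1-Luc reporter cells, 2,000/well, plated 4 hr before compound addition, then stimulated with conditioned medium for 24 hr at 37C. Viability measured in the same wells by CellTiter-Fluor fluorescence, reagent added at 23 hr for 1 hr.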

[18] = biological target: Estrogen receptor (Homo sapiens) (UniProt P03372); experiment: qHTS assay to identify small molecule antagonists of the estrogen receptor alpha (ER-alpha) signaling pathway using the BG1 cell line in the presence of 0.1 nM 17-beta-estradiol (AID 1259244); note: nearly all actives have a fitted effect of over 50% in size
Estrogen receptor (Homo sapiens), sequence (P03372 whole entry, looked up): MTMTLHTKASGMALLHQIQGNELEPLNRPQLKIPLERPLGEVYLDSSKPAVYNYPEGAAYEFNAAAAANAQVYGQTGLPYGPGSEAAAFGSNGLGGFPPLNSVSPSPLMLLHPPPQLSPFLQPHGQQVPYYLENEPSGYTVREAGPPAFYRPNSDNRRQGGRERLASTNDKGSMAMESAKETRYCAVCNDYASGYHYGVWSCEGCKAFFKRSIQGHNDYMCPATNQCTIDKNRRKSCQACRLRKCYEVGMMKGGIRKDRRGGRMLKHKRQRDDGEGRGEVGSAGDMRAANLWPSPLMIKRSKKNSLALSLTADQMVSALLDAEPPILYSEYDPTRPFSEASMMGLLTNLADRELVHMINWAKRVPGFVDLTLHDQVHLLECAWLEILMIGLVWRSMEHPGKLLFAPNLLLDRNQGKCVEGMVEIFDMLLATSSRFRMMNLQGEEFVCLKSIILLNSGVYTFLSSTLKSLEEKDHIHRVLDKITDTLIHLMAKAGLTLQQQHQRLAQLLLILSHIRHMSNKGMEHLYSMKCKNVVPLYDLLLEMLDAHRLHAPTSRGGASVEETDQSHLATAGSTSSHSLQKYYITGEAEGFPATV
Method in brief: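 Cells: VM7Luc4E2, endogenous ER-alpha, 4x ERE-luc stable. Pre-culture 5 d, phenol red-free, charcoal-stripped FBS. Plated 24 h, compound + E2 0.1 nM final, 22 h 37C/5% CO2. Readout ONE-Glo luminescence.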

[19] = A CellTox Green Cytotoxicity Assay to monitor cytotoxicity in HepG2 cells - 8 hour (AID 1224890); note: nearly all actives have a fitted effect of over 45% in size
Method in brief: as §3

[20] = qHTS assay to identify small molecule phospholipidosis (PLD) inducers (AID 1259344; active = well fitted curve in the direction sought with a large enough effect; an effect the other way counts as inactive or inconclusive)
Method in brief: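 HepG2 cells, 900/well, treated with compound plus LipidTOX Red for 24 h at 37 C; amiodarone positive and DMSO negative controls. Fixed with paraformaldehyde/Hoechst, then high-content imaging scored LipidTOX pit count and integrated intensity per well and per cell.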

Measured: Potency

COc1ccc(NC(C)=O)cc1
not listed: [18] | [19] | [20]
inactive: all other assays above

C(=C(c1ccccc1)c1ccccc1)c1ccccc1
not listed: [13] | [19] | [20]
inactive: all other assays above

CO[Si](OC)(OC)OC
not listed: [13] | [18] | [19] | [20]
inactive: all other assays above

O=c1[nH]c(=O)n([C@H]2O[C@H](CO)[C@@H](O)[C@@H]2O)cc1/C=C\Br
not listed: [17] | [19] | [20]
inactive: all other assays above

Oc1cc(O)c2c(c1)O[C@H](c1ccc(O)c(O)c1)[C@H](O)C2
not listed: [9] | [13]
inactive: all other assays above

OC/C=C/c1ccccc1
not listed: [13] | [18] | [19]
inactive: all other assays above

CC(C)CCCC(C)CCCC(C)CCCCC(C)CCCC(C)CCCC(C)C (stereo not drawn)
not listed: [13] | [17] | [18] | [19]
inactive: all other assays above

CN1[C@@H]2CC[C@H]1CC(NC(=O)n1c(=O)[nH]c3ccccc31)C2 (stereo partly drawn)
not listed: [9]
inactive: all other assays above

CN(C)C(=O)Nc1ccccc1
not listed: [9] | [13] | [17] | [20]
inactive: all other assays above
